Test results: PubChem BioAssay (NCATS)
Inconclusive results are not listed. Unmarked numbers belong to inactive results. Active and inactive are the calls of the source. Calls follow the shape of the full dose curve.

Each compound was assayed against Bile acid receptor (Homo sapiens) (UniProt Q96RI1) (assay: qHTS assay for small molecule antagonists of farnesoid X receptor signaling (AID 588526)). Conditions: HEK293T FXR-UAS-bla, beta-lactamase ratio, antagonist mode; series mostly up to 76.7 µM; activity change, negative = inhibition: at the top concentration.
Bile acid receptor (Homo sapiens), sequence (Q96RI1 whole entry, looked up): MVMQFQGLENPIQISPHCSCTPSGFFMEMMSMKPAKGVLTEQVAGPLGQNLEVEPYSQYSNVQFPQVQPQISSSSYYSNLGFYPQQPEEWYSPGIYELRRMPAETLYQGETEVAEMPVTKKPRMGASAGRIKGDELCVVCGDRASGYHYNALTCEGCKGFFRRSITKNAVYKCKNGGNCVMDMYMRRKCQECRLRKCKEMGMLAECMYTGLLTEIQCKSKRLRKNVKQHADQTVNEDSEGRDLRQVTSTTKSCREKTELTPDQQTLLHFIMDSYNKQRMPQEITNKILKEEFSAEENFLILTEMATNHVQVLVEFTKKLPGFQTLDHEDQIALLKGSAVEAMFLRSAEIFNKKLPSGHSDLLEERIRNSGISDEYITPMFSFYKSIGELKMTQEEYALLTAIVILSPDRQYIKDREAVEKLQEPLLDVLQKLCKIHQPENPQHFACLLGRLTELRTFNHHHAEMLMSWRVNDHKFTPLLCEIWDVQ
Description: NIH Chemical Genomics Center [NCGC] U.S. Environmental Protection Agency [EPA] National Institutes of Environmental Health Sciences [NIEHS] National Toxicology Program [NTP] NCGC Assay Overview The farnesoid-X-receptor (FXR), a nuclear hormone receptor is highly expressed in liver, intestine, kidney and adrenal cortex. Natural ligands of FXR are the bile acids (Cholic acid, Chenodeoxy cholic acid etc). It is an important regulator of diverse metabolic pathways, including the bile acid homeostasis, lipid and glucose metabolisms. FXR regulates the expression of target genes by binding either as a monomer or as a heterodimer with RXR (retinoid X receptor). As FXR regulates a large number of target genes involved in bile acid, lipoprotein and glucose metabolisms, it is a potential pharmacological target for bile acid and lipid disorders. Thus screening environmental chemicals on FXR signaling can be used for the studies focused on metabolic syndrome, hepatic and intestinal toxicity etc.
NCGC Assay Protocol Summary Using a beta-lactamase reporter-gene under control of Farnesoid X receptor (FXR) response element, a cell-based assay [GeneBLAzer FXR-UAS-bla assay developed by Invitrogen] was used to measure FXR ligands signaling. GeneBLAzer FXR-UAS-bla HEK293T cells were used with assay medium containing 10% dialyzed FBS. The assay was performed in clear bottom black Greiner 1536-well plates. Guggulsterone were used in the screen as the positive control. Library compounds were measured for their ability to inhibit the reporter gene activity. Compounds were screened in a titration series in 1536-well format. The fluorescence intensity (405 nm excitation, 460/530 nm emission) was measured using an EnVision plate reader. Data was normalized relative to Chenodeoxycholic acid (50 uM, 100%), and DMSO only wells (basal, 0%). Concentration-response titration points for each compound were fitted to the Hill equation yielding concentrations of half-maximal inhibition (IC50) and maximal response (efficacy) values. qHTS protocol for FXR beta-lactamase assay in antagonist mode [Step] [Parameter] [Value] [Description] 1. Reagent; 5 uL; 5000 cells/well 2. Incubation; 37 C for 5-7 hrs 3. Compounds; 23 nL; 0.59 nM to 92 uM 4. Controls (Guggulsterone, FXR antagonist); 23 nL, - One column of dose response, start 200 uM, 1:2 dilutions in duplicates 5. Agonist (Stimulator); 1uL; Chenodeoxycholic acid at 100 uM and 50 uM final concentrations 6. Incubation; 37 C for 16 hrs 7. Detection reagent; 1 uL of CCF4-dye 8. Incubation; RT for 2 hrs 9. Detection; Fluorescence; Envision plate reader
% is scaled to controls: 0 for no effect and ±100 for the full control effect; potency is read from the fitted curve at half-maximal effect.

| Structure (SMILES) | activity change, negative = inhibition [%] | Potency |
| --- | --- | --- |
| CC(C)C1(C)N=C(c2nc3ccccc3cc2C(=O)O)NC1=O (stereo not given) | 2.67 |  |
| CCOP(=S)(OCC)SCCl | 4.8 |  |
| CCSC(=O)N(CC)C1CCCCC1 | -18 |  |
| CO/N=C(/C1=NOCCO1)c1ccccc1Oc1ncnc(Oc2ccccc2Cl)c1F |  | 35.5 µM (active) |
| O=C(O)C1C(C(=O)O)C2(Cl)C(Cl)=C(Cl)C1(Cl)C2(Cl)Cl (stereo not given) | 7.95 |  |
| CC1COC(Cn2cncn2)(c2ccc(Oc3ccc(Cl)cc3)cc2Cl)O1 (stereo not given) |  | 44.7 µM (active) |
| CCCCOCCOC(C)=O | -11.4 |  |
| CCOP(=O)(SC(C)CC)SC(C)CC (stereo not given) | 2.07 |  |
| OC(c1ccc(Cl)cc1)(c1ccc(Cl)cc1)C(Cl)(Cl)Cl |  | inactive |
| CC1CCCCC1NC(=O)Nc1ccccc1 (stereo not given) | -5.26 |  |
| CCOP(=S)(NC(C)C)Oc1ccccc1C(=O)OC(C)C (stereo not given) | -18 |  |
| CCOP(=O)(OCC)Oc1ccc2c(C)c(Cl)c(=O)oc2c1 | -15.1 |  |
| Clc1ccc([C@@]2(Cn3cncn3)C[C@H](Br)CO2)c(Cl)c1 | -12.4 |  |
| C[Si](Cn1cncn1)(c1ccc(F)cc1)c1ccc(F)cc1 |  | 22.4 µM (active) |
| CCCCC(O)(Cn1cncn1)c1ccc(Cl)cc1Cl (stereo not given) | -3.06 |  |
| CCC[CH2][Sn]([Cl])([CH2]CCC)[CH2]CCC |  | 35.5 µM (active) |
| CCCCOC(=O)c1ccccc1C(=O)O | -3 |  |
| CCOc1nc(F)cc2nc(S(=O)(=O)Nc3c(Cl)cccc3Cl)nn12 | 10.8 |  |
| CCSCc1ccccc1OC(=O)NC | 7.06 |  |
| O=S(=O)(O)C(F)(F)C(F)(F)C(F)(F)C(F)(F)C(F)(F)C(F)(F)F |  | inactive |

| Structure (SMILES) | activity change, negative = inhibition [%] | Potency |
| --- | --- | --- |
| CC(C)(C)N(NC(=O)c1ccc(Cl)cc1)C(=O)c1ccccc1 | 6.92 |  |
| CCOC(=O)C(Cl)Cc1cc(-n2nc(C)n(C(F)F)c2=O)c(F)cc1Cl (stereo not given) | -12.4 |  |
| O=c1[nH]c2ccccc2c(=O)o1 | -2.12 |  |
| O=[N+]([O-])Nc1nccn1Cc1ccc(Cl)nc1 | 0.549 |  |
| Nc1cccc(Cl)c1Cl | 4.8 |  |
| [Ga]#[As] | 5.87 |  |
| CCOP(=O)(OCC)SCS(=O)(=O)C(C)(C)C | 4.58 |  |
| O=C(O)c1c(Cl)ccc2cc(Cl)cnc12 | 1.43 |  |
| CCOc1ccc(C(C)(C)COCc2cccc(Oc3ccccc3)c2)cc1 | -9.67 |  |
| Nc1ccc([N+](=O)[O-])cc1Cl | -3.11 |  |
| CCNS(=O)(=O)C(F)(F)C(F)(F)C(F)(F)C(F)(F)C(F)(F)C(F)(F)C(F)(F)C(F)(F)F | 14.4 |  |
| C#CCC1=C(C)[C@H](OC(=O)[C@H]2[C@H](C=C(C)C)C2(C)C)CC1=O | -3.81 |  |
| CCC(CC)Nc1c([N+](=O)[O-])cc(C)c(C)c1[N+](=O)[O-] | -3.02 |  |
| CN/C(=N/[N+](=O)[O-])NCC1CCOC1 (stereo not given) | 8.02 |  |
| O=[N+]([O-])c1cc(C(F)(F)F)c(Cl)c([N+](=O)[O-])c1Nc1ncc(C(F)(F)F)cc1Cl |  | 25.1 µM (active) |
| COC(=O)c1ccccc1S(=O)(=O)NC(=O)N(C)c1nc(C)nc(OC)n1 | 2.17 |  |
| CCC(C)(c1ccc(O)cc1)c1ccc(O)cc1 | 9.49 |  |
| COc1nn(C(=O)NS(=O)(=O)c2ccccc2OC(F)(F)F)c(=O)n1C | 3.24 |  |
| CC1(C)CN=C(NN=C(/C=C/c2ccc(C(F)(F)F)cc2)/C=C/c2ccc(C(F)(F)F)cc2)NC1 |  | 31.6 µM (active) |
| COc1cc(OC)nc(NC(=O)NS(=O)(=O)c2cc(NC=O)ccc2C(=O)N(C)C)n1 | -23 |  |
